Rows were chosen to be rich in hits. Some 2.6% of all compounds tested hit in one or more screens of this group.
Cruzain inh noDet = inhibitors of Trypanosoma cruzi cruzain without detergent; P25779; purified cruzain, Z-FR-AMC fluorescence, no detergent; Potency, µM, inactives show max response, negative = inhibition, most hits filed as inhibitors; actives 2.3% (n = 200,000);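 also: plate controls were enzyme without inhibitor for no effect and buffer without enzyme for full effect; nearly all actives have a fitted effect of over 40% in size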
Target sequence (P25779 123-467 limits assumed): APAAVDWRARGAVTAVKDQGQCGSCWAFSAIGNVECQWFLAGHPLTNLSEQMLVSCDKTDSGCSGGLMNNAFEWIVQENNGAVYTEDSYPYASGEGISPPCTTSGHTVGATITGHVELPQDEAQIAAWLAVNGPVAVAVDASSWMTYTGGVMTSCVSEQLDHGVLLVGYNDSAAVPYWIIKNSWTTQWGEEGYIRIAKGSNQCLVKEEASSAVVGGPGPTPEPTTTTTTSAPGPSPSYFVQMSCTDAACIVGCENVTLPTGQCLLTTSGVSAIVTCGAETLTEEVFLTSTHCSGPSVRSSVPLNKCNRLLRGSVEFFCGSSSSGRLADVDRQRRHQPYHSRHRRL
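Purified cruzain at 1.5 nM, pre-incubated 15 min with compound at room temperature in 100 mM sodium acetate pH 5.5, 5 mM DTT, 0.00005% Triton X-100. Reaction started with 2 uM Z-FR-AMC; AMC fluorescence increase over 60 s gives rate.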
Cruzain Triton = inhibitors of Trypanosoma cruzi cruzain with detergent; Potency, µM, for the others: max response, negative = inhibition, hits mostly inhibitors; P25779; AID 1478; actives 0.43% (n = 200,000); purified cruzain, Z-FR-AMC fluorescence, 0.01% Triton;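 also: plate controls were neutral wells for no effect and buffer without enzyme for full effect; nearly all actives have a fitted effect of over 40% in size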
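Read-out: AMC fluorescence (360 nm excitation, 450 nm emission), four reads over 2 min, first-to-third difference used. Conditions: cruzain 1.5 nM, Z-FR-AMC 2 uM, pH 5.5 acetate, 5 mM DTT, 0.01% Triton X-100.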
Papain inh = counter-screen for cruzain inhibitors: papain inhibition. actives 41% (n = 410). purified papain, Z-FR-AMC fluorescence cleavage. shares compounds with Cruzain Triton. Potency, µM, for inactives: max response, negative = inhibition, actives largely listed as inhibitors. AID 2161;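 also: 0% = no-compound wells and -100% = no-enzyme wells; nearly all actives have a fitted effect of over 35% in size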
* = called active by the depositor; ? = inconclusive; . = no result shown. Calls follow the shape of the dose curve; as a rule, active = well fitted curve in the direction sought with a large enough effect; inconclusive = small, poorly fitted or top-dose-only effect, or another doubt; inactive = no such curve, though single readings can be large; an effect the other way counts as inactive or inconclusive. Potency is read from the fitted curve at half-maximal effect.

SMILES	Cruzain inh noDet	Cruzain Triton	Papain inh
N#Cc1nc(-c2ccco2)oc1N1CCOCC1	-10%	-8%	.
Cc1cccc(Cc2c(C)nc3nc(SCC(=O)NCc4ccccc4)nn3c2C)c1	2%	-3%	.
Cc1cccc2cc(CN(Cc3cccs3)C(=S)NCC3CCCO3)c(=O)[nH]c12 (stereo not drawn)	3%	-8%	.
Cc1ccc(CN(Cc2cc3cc4c(cc3[nH]c2=O)OCCO4)Cc2nnnn2Cc2ccco2)cc1	11%	20µM*	-26%
COc1ccc(-c2csc(N3C(=O)C4C5c6ccccc6C(c6ccccc65)[C@@H]4C3=O)n2)cc1 (stereo partly drawn)	10µM*	2%	.
CCOc1ccc(NC(=O)c2ccc(CNc3c(NC4CCCCC4)c(=O)c3=O)cc2)cc1	4µM*	0%	8%
COc1ccc(CCN2C(=O)CN(C3CCCCCC3)C(=O)C2c2ccc(Cl)cc2)cc1OC (stereo not drawn)	25%	0%	.
N#Cc1nc(N(c2ccccc2)c2ccccc2)nc(-n2cccc2)n1	.	.	10µM*
Cc1cc(C)c(C#N)c(SCc2nnc(-c3ccccc3)o2)n1	4%	-5%	.
CCOc1ccc(CCNC(=O)C(CC)n2nc(C)c3c(C)n(-c4ccccc4)nc3c2=O)cc1 (stereo not drawn)	-13%	-4%	.
COc1ccc(S(=O)(=O)N2CCC(C(=O)Nc3ccc(Oc4ccccc4)cc3)CC2)cc1OC	5%	-4%	.
O=C(Nc1ccc(Cl)cc1)Nc1ccc(N2CCCC2)c(S(=O)(=O)Nc2ccccc2Cl)c1	?	-1%	.
CC(C)CNc1nc(C#N)nc(Nc2ccccc2)n1	.	.	1.3µM*
COc1ccc2c(c1)CCc1sc(NC(=O)c3ccc(C)cc3)nc1-2	-8%	-6%	.
COc1cccc(C(=O)Nc2ccccc2-c2nc3ccccc3s2)c1	7%	0%	.
O=C(Nc1nc2c(s1)CCCC2)c1cc(-c2ccncc2)nc2ccccc12	?	2%	.
CCOc1ccc(CN2C(=O)c3ccccc3Sc3ccc(C(=O)NCc4ccc5c(c4)OCO5)cc32)cc1	10µM*	-2%	1%
CCOc1ccc(C2C(=O)N(C3CCCCCC3)CC(=O)N2CCc2ccc(Cl)cc2)cc1OC (stereo not drawn)	-1%	0%	.
Cc1cc2c(C)cc(=O)oc2c2c1NCCC2	-11%	25µM*	16µM*
CCOc1ccccc1NC(=O)N1CC(C)Oc2ccc(Cl)cc21 (stereo not drawn)	1%	-1%	.
COc1ccc(C(=O)N/N=C(/C)c2ccc(N3CCCCC3)cc2)cc1	?	-15%	.
Cc1ccc(NC(=O)Cn2c(=O)n(Cc3ccco3)c(=O)c3sc4ccccc4c32)cc1C	20%	-26%	.
O=S(=O)(N/N=C1\CC(c2ccccc2)Oc2ccccc21)c1ccccc1 (stereo not drawn)	-23%	-1%	.
O=[N+]([O-])c1ccccc1N/N=C/c1c[nH]c2ccccc12	2%	-5%	.
O=C(NCc1nc2ncc(Br)cc2[nH]1)c1ccccc1	-11%	-1%	.
SMILES	Cruzain inh noDet	Cruzain Triton	Papain inh
O=C(NCCc1nc2ccccc2n1CCCOc1ccccc1Cl)C1CCCCC1	.	.	-17%
N#C/C(=C\c1ccc(-c2cccc(C(F)(F)F)c2)o1)C(=O)Nn1cnnc1	9%	-13%	.
CC(=O)NCCc1nc2ccccc2n1Cc1ccc(C)cc1	-1%	1%	.
C[C@@H]1C(c2ccccc2)=NN(c2ccccc2)[C@H]1C(=O)N1CCOC1=O	-2%	-2%	.
CC(=O)C1=C(C)NC(SCC(=O)c2ccc(Cl)cc2)=C(C#N)C1c1ccco1 (stereo not drawn)	-30%	-9%	.
Cc1ccccc1C(=O)n1nc(-c2ccco2)nc1NCc1cccs1	-13%	-5%	.
CCOC(=O)C(CC)Sc1nnc2c3cc(C)ccc3n(C)c2n1 (stereo not drawn)	?	-13%	.
O=C(O)C(O)C(O)(Cc1ccc(O)cc1)C(=O)O (stereo not drawn)	-11%	8%	.
CCc1ccc(OCC(=O)NNC(=O)CSc2ncnc3sc(C)c(C)c23)cc1	20µM*	1%	.
NC(=O)CSc1nc2c(oc3ccccc32)c(=O)n1-c1ccccc1F	-13%	-3%	.
Cc1csc(N/N=C/c2ccc(O)c([N+](=O)[O-])c2)n1	7.9µM*	7.1µM*	-47%
COc1cccc(-c2nc(-c3ccc(NC(=O)c4cccnc4)cc3)no2)c1	19%	-4%	.
CC(=O)c1ccc(NS(=O)(=O)c2cc(-c3cc(C)no3)ccc2C)cc1	-3%	-1%	.
CCOc1ccc(OCC)c(NC(=O)c2nnn(CC(=O)Nc3ccc(C)cc3C)c2N)c1	1%	-2%	.
COc1ccccc1CNC(=O)CC(c1ccc(C)cc1)N1Cc2ccccc2C1=O (stereo not drawn)	-7%	-3%	.
O=C(NC1CCCC1)O[C@@H]1C(=O)c2cc(Br)ccc2O[C@H]1c1ccc2c(c1)OCO2	2%	-4%	.
Cc1ccc2c(c1)-c1c(cnn1CC(=O)N1CCN(c3cccc(C(F)(F)F)c3)CC1)CO2	?	-5%	.
COc1ccc(C(=O)OC(C(=O)c2ccccc2)c2ccccc2)cc1 (stereo not drawn)	-9%	-1%	.
CCN(CC)S(=O)(=O)c1ccc(C(=O)Nc2nc3c(Cl)cc(Cl)cc3s2)cc1	-2%	6%	.
O=C(N/N=C/c1ccc[nH]1)c1ccccc1[N+](=O)[O-]	-10%	-4%	.
N#Cc1nc(NCCCCO)nc(Nc2ccccc2)n1	.	.	2.2µM*
COc1ccc(-c2nc(SCC(=O)Nc3cccc(C(C)=O)c3)n[nH]2)cc1	0%	-4%	.
